Where “and” joins values, the source holds several entries; their conditions need not be identical. Equal values may be shown once. Compounds without any hit were thinned out: in the full panel of roughly 79,000, 15% have a hit. More than one record can exist for a structure, and the calls need not agree. Calls of active or inactive are those of the source. Rule as the data show it: active = growth inhibition above about 70%; inactive = the rest.
Legend:
[1] = NCI Yeast Anticancer Drug Screen. Data for the rad50 strain (AID 155);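 also: 0% = growth of vehicle-only cultures of the same strain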; details: S. cerevisiae rad50 strain growth inhibition, stronger effect = higher value
In short: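 Relative growth inhibition (compound vs vehicle) was measured in yeast with a defined repair-gene alteration.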

[2] = NCI Yeast Anticancer Drug Screen. Data for the mec2-1 strain (AID 157); details: S. cerevisiae mec2-1 strain, stronger effect = higher value
In short: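 Strain: mec2-1 (DNA repair/cell cycle alteration). Compound exposure, then growth measured; inhibition expressed relative to vehicle.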

[3] = NCI Yeast Anticancer Drug Screen. Data for the sgs1 mgt1 strain (AID 161);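 also: 0% = growth of cultures given vehicle only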; details: S. cerevisiae sgs1 mgt1 strain, stronger effect = higher value
In short: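 Read-out: growth inhibition vs vehicle controls. Cells: mutant yeast strain deficient in DNA damage repair.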

[4] = NCI Yeast Anticancer Drug Screen. Data for the cln2 rad14 strain (AID 165);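 also: 0% = growth equal to vehicle treated cultures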; details: S. cerevisiae cln2 rad14 strain, stronger effect = higher value
In short: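 Compounds are applied to the cln2 rad14 yeast strain, and growth is then compared with that of vehicle-treated cultures to give inhibition.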

[5] = NCI Yeast Anticancer Drug Screen. Data for the bub3 strain (AID 167); details: S. cerevisiae bub3 mutant strain, stronger effect = higher value
In short: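 Screening used yeast with an engineered genetic alteration affecting cell cycle control. Compound-exposed cultures were compared with vehicle cultures, and reduced growth was taken as inhibition.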

[6] = NCI Yeast Anticancer Drug Screen. Data for the mlh1 rad18 strain (AID 175); details: S. cerevisiae mlh1 rad18 strain growth inhibition, stronger effect = higher value
In short: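 Read-out is yeast growth inhibition, calculated against vehicle-only controls. The compound was applied to a strain engineered with DNA damage repair alterations.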

[7] = at 5.0 µM (retest, dose inferred, filed as 0.5)
[8] = at 50.0 µM (retest, dose inferred, filed as 5.0)

SMILES | growth inhibition [1, 7] | growth inhibition [1, 8] | growth inhibition ([1]; at 50.0 µM) | growth inhibition [2, 7] | growth inhibition [2, 8] | growth inhibition ([2]; at 50.0 µM) | growth inhibition [3, 7] | growth inhibition [3, 8] | growth inhibition ([3]; at 50.0 µM) | growth inhibition [4, 7] | growth inhibition [4, 8] | growth inhibition ([4]; at 50.0 µM) | growth inhibition [5, 7] | growth inhibition [5, 8] | growth inhibition ([5]; at 50.0 µM) | growth inhibition [6, 7] | growth inhibition [6, 8] | growth inhibition ([6]; at 50.0 µM)
O=C1C=CC(=CC=C2C=CN(CCCCCCCCCCCO)C=C2)C=C1 | 12% (inactive) and 36% (inactive) | 93% (active) and 3% (inactive) | 88.8% (active) and 49.2% (inactive) | 6% (inactive) and 40% (inactive) | 90% (active) and -2% (inactive) | 85.5% (active) and 65% (inactive) | -10% (inactive) and 44% (inactive) | 93% (active) and 2% (inactive) | 87.6% (active) and 62.8% (inactive) | 7% (inactive) and 18% (inactive) | 91% (active) and -8% (inactive) | 82.7% (active) and 57.4% (inactive) | -3% (inactive) and 34% (inactive) | 98% (active) and 2% (inactive) | 83% (active) and 50.6% (inactive) | 10% (inactive) and 37% (inactive) | 80% (active) and 1% (inactive) | 88% (active) and 59.2% (inactive)
COc1cc2c(cc1O)C1CN(C2)Cc2cc(OC)c(O)cc21 | -5% (inactive) | 67% (inactive) | 51.4% (inactive) | -3% (inactive) | 78% (active) | 35% (inactive) | -11% (inactive) | 76% (active) | 30.3% (inactive) | 2% (inactive) | 75% (active) | 79.2% (active) | -2% (inactive) | 69% (inactive) | 33.7% (inactive) | 14% (inactive) | 80% (active) | 74.3% (active)
CSc1ccc(N2C(=O)CSC2=S)cc1Cl | 27% (inactive) | 74% (active) | 97.5% (active) | 27% (inactive) | 40% (inactive) | 94.3% (active) | 16% (inactive) | 79% (active) | 95.2% (active) | -1% (inactive) | -4% (inactive) | 29.1% (inactive) | 37% (inactive) | 82% (active) | 92.4% (active) | 31% (inactive) | 94% (active) | 97% (active)
CCOC(=O)C1=C(C(=O)c2ccc(OC)cc2)C(c2c(Cl)cccc2Cl)C(C(=O)c2ccc(OC)cc2)=C(C(=O)OCC)N1 | 8% (inactive) | 19% (inactive) | 53.9% (inactive) | 6% (inactive) | 35% (inactive) | 71% (active) | 19% (inactive) | -5% (inactive) | 70.3% (active) | -19% (inactive) | 18% (inactive) | 88.2% (active) | 14% (inactive) | 7% (inactive) | 88.7% (active) | 6% (inactive) | 0% (inactive) | 81.8% (active)
OCCNc1nc(NCCO)c2nc(-c3ccccc3)c(-c3ccccc3)nc2n1 | 8% (inactive) and -2% (inactive) | 61% (inactive) and 43% (inactive) | -2.2% (inactive) and 58% (inactive) | -3% (inactive) and 1% (inactive) | 45% (inactive) | -0.45% (inactive) and 43.8% (inactive) | -9% (inactive) and 0% (inactive) | 88% (active) and 51% (inactive) | 0.6% (inactive) and 57.6% (inactive) | 6% (inactive) and -2% (inactive) | 37% (inactive) and 32% (inactive) | -7.45% (inactive) and 49.8% (inactive) | 6% (inactive) and -1% (inactive) | 61% (inactive) and 43% (inactive) | -0.8% (inactive) and 41.7% (inactive) | 5% (inactive) and -1% (inactive) | 89% (active) and 52% (inactive) | 16.5% (inactive) and 61.2% (inactive)
CCC1=C(C)/C(=C/c2[nH]c(C)c(CC)c2C)N=C1C | -3% (inactive) and -5% (inactive) | 20% (inactive) and -58% (inactive) | 61.1% (inactive) and 33% (inactive) | 6% (inactive) and 0% (inactive) | 48% (inactive) and 53% (inactive) | 66.5% (inactive) and -2.85% (inactive) | 0% (inactive) and -2% (inactive) | 51% (inactive) and 32% (inactive) | 76.2% (active) and 78.1% (active) | -12% (inactive) and -15% (inactive) | 31% (inactive) and 6% (inactive) | 18.6% (inactive) and -57.5% (inactive) | 26% (inactive) and 5% (inactive) | 45% (inactive) and 33% (inactive) | 31.2% (inactive) and 22.6% (inactive) | -7% (inactive) and 4% (inactive) | 61% (inactive) and 48% (inactive) | 60.5% (inactive) and 21.7% (inactive)
O=C1OC(c2ccc(O)cc2)(c2ccc(O)cc2)c2cccc3cccc1c23 | 25% (inactive) | 99% (active) | 99% (active) | 11% (inactive) | 99% (active) | 99.2% (active) | 17% (inactive) | 99% (active) | 99% (active) | 14% (inactive) | 99% (active) | 98.9% (active) | 11% (inactive) | 99% (active) | 99% (active) | 23% (inactive) | 99% (active) | 98.3% (active)
CC(=O)Nc1ccc(S(=O)(=O)N(CCO)CCO)cc1 | -2% (inactive) | -4% (inactive) | 15.2% (inactive) | -12% (inactive) | -5% (inactive) | 98.5% (active) | -12% (inactive) | -4% (inactive) | 40.5% (inactive) | 0% (inactive) | 1% (inactive) | 57% (inactive) | -7% (inactive) | 1% (inactive) | 80.7% (active) | -20% (inactive) | -9% (inactive) | 91.2% (active)
CN1C=c2c3c(ccc2=C2C=CC4C=C5OCOC5=CC4=C21)OCO3 (centres undefined) | 48% (inactive) and 33% (inactive) | 97% (active) and 98% (active) | 92% (active) and 91.6% (active) | 32% (inactive) and 11% (inactive) | 98% (active) and 99% (active) | 93.3% (active) and 93% (active) | 56% (inactive) and 13% (inactive) | 98% (active) and 99% (active) | 93% (active) and 92.8% (active) | 37% (inactive) and 11% (inactive) | 98% (active) and 99% (active) | 92% (active) | 74% (active) and 17% (inactive) | 98% (active) and 99% (active) | 92.5% (active) and 91.8% (active) | 63% (inactive) and 30% (inactive) | 97% (active) | 92.5% (active) and 91.7% (active)
CN1C(c2ccccc2)CC(=NO)CC1c1ccccc1 (centres undefined) | 18% (inactive) | 58% (inactive) | 24.6% (inactive) and 93.9% (active) | 1% (inactive) | 45% (inactive) | 6.35% (inactive) and 27.3% (inactive) | 6% (inactive) | 58% (inactive) | 3.9% (inactive) and 82.2% (active) | -12% (inactive) | 20% (inactive) | 5.8% (inactive) and 32.3% (inactive) | 7% (inactive) | 23% (inactive) | -7.15% (inactive) and 62% (inactive) | -1% (inactive) | 41% (inactive) | 30.4% (inactive) and 85.2% (active)
NNc1nc2ccccc2s1 | 14% (inactive) | 34% (inactive) | 1.3% (inactive) and 47.8% (inactive) | 10% (inactive) | 32% (inactive) | -37% (inactive) and 42.6% (inactive) | 2% (inactive) | 38% (inactive) | 4.4% (inactive) and 72.5% (active) | 8% (inactive) | 3% (inactive) | 0.55% (inactive) and 8.6% (inactive) | 19% (inactive) | 45% (inactive) | 9.15% (inactive) and 89.6% (active) | 37% (inactive) | 64% (inactive) | -7.35% (inactive) and 88.2% (active)
CC(CCc1nc2ccccc2s1)(c1ccc(O)cc1)c1ccc(O)cc1 | 27% (inactive) | 99% (active) | 99.5% (active) | -5% (inactive) | 100% (active) | 99.7% (active) | 15% (inactive) | 100% (active) | 99.3% (active) | 6% (inactive) | 99% (active) | 98.3% (active) | -12% (inactive) | 99% (active) | 99.2% (active) | 11% (inactive) | 100% (active) | 99.2% (active)
CC(C)OP(=O)(OC(C)C)C(=Nc1ccccc1)NNc1ccc([N+](=O)[O-])cc1 | -22% (inactive) | -15% (inactive) | 71.1% (active) | -21% (inactive) | 2% (inactive) | 16.6% (inactive) | -13% (inactive) | 15% (inactive) | 22.7% (inactive) | -33% (inactive) | -6% (inactive) | -18.8% (inactive) | -17% (inactive) | -20% (inactive) | 43.6% (inactive) | -8% (inactive) | 7% (inactive) | 44% (inactive)
